Molecules are shown by their SMILES. Hit rate of the full screen: of about 69,000 compounds, about 8,600 (12%) showed an effect of 50% or more. The sample as a whole holds a higher share of strong results than the screen did.

This assay deals with Plasmodium berghei. The assay can be described thus: Screen against P. berghei liver stage (PbLuc), transformed with Luciferase, at 10uM. It counts as functional, HepG2. Conditions: tested at 10 uM.
For the compound `CCc1ccccc1CNC(=O)CCc1cnn(C)c1`, the INHIBITION was found to be 16.6%.

Regarding `Cc1ncsc1C(=O)N1CC(C)Sc2ccccc21` (stereo unspecified), the INHIBITION turned out to be 44%.

As to `CC(=O)N1CC(c2ccnc(Nc3ccc(C)cn3)n2)C1`, the INHIBITION stood at -9.32%.

As for `CC(NC(=O)CCC(C)(C)C)C(=O)Nc1ccc(-n2cncn2)cc1` (stereo unspecified), the INHIBITION came out at 50%.

In the case of `CC(=O)NCCC1CCN(c2nc(C(C)(C)C)nc3c2cnn3C)CC1`, the INHIBITION was found to be 64.9%.

Regarding `OC1CCN(c2ccnc(NCCc3ccccc3Cl)n2)C1` (stereo unspecified), the INHIBITION came out at 93.6%.

As for `CC1(C(=O)NC2CCCC2)CN(c2cnccn2)CCO1` (stereo unspecified), the INHIBITION was 12.3%.

Consider `COc1cc(N2CC[C@H](O)[C@@H]2Cc2cnn(C)c2)ncn1`, for which the INHIBITION is on record as 22.7%.

For the compound `COc1cc(N2CC[C@@H](OC)[C@@H]2Cc2ccccc2)ncn1`, the INHIBITION is reported as -30%.

With `COc1ccc(C(=O)N2CCN(c3cc(CCN)nc(C)n3)CC2)cc1`, the INHIBITION is given as 38.5%.

With `Cc1cnc(N2CC[C@@H]3O[C@H](COCc4ccccn4)CC[C@@H]32)nc1`, the INHIBITION is recorded as 5.44%.

As for `Cc1noc(C(C)N2CCc3[nH]c4ccc(Cl)cc4c3C2)n1` (stereo unspecified), the INHIBITION came out at 28.7%.

`O=c1n(CCNCc2cccc3ccccc23)nc2ccccn12`: the INHIBITION was 28.8%.

Take `Cn1nccc1-c1nc2c(cc1C(=O)O)CCN(C(=O)C1CC1)CC2`: the INHIBITION is on record as 72.3%.

On to `CC1c2ncc(COCC3CCOCC3)n2CCN1Cc1cccnc1` (stereo unspecified), for which the INHIBITION was found to be 12.1%.

Regarding `CN(CCc1ccncc1)C(=O)C1CSCN1C(=O)CC(C)(C)C` (stereo unspecified), the INHIBITION is listed as -23.8%.

Turning to `Cc1cc(NC(=O)N2CCN(C)CC2C)n(Cc2ccccc2)n1` (stereo unspecified), the INHIBITION is recorded as 43.4%.

As to `Cc1ccsc1C(=O)N1CC[C@@H](N(C)C)[C@@H]1Cc1cnn(C)c1`, the INHIBITION was determined as 36.9%.

`COc1ccc(F)cc1NC(=O)NCC1(CN2CCOCC2)CC1`: the INHIBITION is recorded as 28.15%.

For `Cc1cnc(N2CCC(c3ccncc3)CC2)nc1-c1ccnn1C`, the INHIBITION worked out at 68%.

With `CC(C)CS(=O)(=O)CC(=O)NC1CCCCNC1=O` (stereo unspecified), the INHIBITION is listed as -79.1%.

With `CCN1CCC(CC(=O)NCc2cc(C)nn2C)CC1`, the INHIBITION turned out to be -6.59%.

For the compound `COc1ccc(C(=O)N(C)Cc2nnc3ccccn23)c(OC)c1OC`, the INHIBITION is recorded as -8.11%.

As for `CCO[C@@H]1CO[C@@]2(CCCN(C(=O)COc3ccccc3OC)C2)C1`, the INHIBITION is recorded as 15.8%.

As for `Cn1nc2c(cc1=O)CN(c1nc3ccccc3s1)CC2`, the INHIBITION is reported as -80.7%.

In the case of `CC(C)N1CCN(C(=O)c2[nH]nnc2Nc2ccccc2F)CC1`, the INHIBITION was found to be 4.35%.

In the case of `Cc1nc(CN(C)C2CCCN(Cc3noc(C4CC4)n3)C2)oc1C` (stereo unspecified), the INHIBITION was 40.2%.

Turning to `c1cc(-c2cnccn2)cc(-c2ccn(CCCN3CCCCC3)n2)c1`, the INHIBITION is on record as 26.9%.

On to `Cc1noc(C)c1CN(C)C(=O)NC(C)c1cccs1` (stereo unspecified), for which the INHIBITION was -55.1%.

In the case of `CCN(CC)c1ncnc2c(C)nn(CC)c12`, the INHIBITION is listed as 35.4%.

For the compound `Cc1nc2n(n1)CC(NCc1cnn(-c3ccccc3)n1)CC2` (stereo unspecified), the INHIBITION is on record as -39.4%.

For the compound `CC(C)=CCN1CCC(c2nnc(CN3CCN(C)CC3)n2C)CC1`, the INHIBITION is recorded as 25.4%.

Turning to `CCN(CC)c1ncnc2c1CCN(c1ccc(C)nn1)CC2`, the INHIBITION is 52.1%.

For `O=C(NC1CC1)N1CC[C@H]2[C@H]1CCN2c1ncccn1`, the INHIBITION is -4.82%.

On to `CC(NC(=O)C1CCCCC1)c1cc(O)nc(-c2cccnc2)n1` (stereo unspecified), for which the INHIBITION worked out at -6.002%.

`CCOc1ccc(NC(=O)NCc2cccnc2OCC)cc1`: the INHIBITION is on record as 13.6%.

`FC(F)(F)C1CCCn2c(CNCc3ccco3)nnc21` (stereo unspecified): the INHIBITION turned out to be 45.3%.

For `O=C1N(c2ccsc2)CCC12CCCN(c1ccccn1)C2` (stereo unspecified), the INHIBITION turned out to be 42.1%.

For the compound `Cn1ccc(C(=O)N2CCC(Cc3ccc4ncccc4c3)CC2)n1`, the INHIBITION was 28.1%.

Take `Cc1nc(-c2ccc(Cl)cc2)n(CC(=O)NC(C)C)c(=O)c1CCO`: the INHIBITION is 61.4%.

Consider `CN(C)CC(=O)N1CCC2(CC1)COc1ccccc1S(=O)(=O)N(C)C2`, for which the INHIBITION is reported as 50%.

In the case of `CC(C)NC(=O)CS(=O)(=O)Cc1coc(-c2ccc(F)cc2)n1`, the INHIBITION is recorded as 33.8%.

With `Cc1noc(CNc2ccc(CC(=O)N3CCSCC3)cc2)n1`, the INHIBITION turned out to be 32.5%.

Take `Cn1ncc2c(=O)[nH]c(CN3CCCc4cc(F)ccc43)nc21`: the INHIBITION came out at 31.7%.

Regarding `Cc1ccc(C(=O)NCC(O)c2cccc(F)c2)c(=O)[nH]1` (stereo unspecified), the INHIBITION was 52.5%.

As to `Cn1cnnc1SCCCNC(=O)Nc1ncccn1`, the INHIBITION is reported as 4.66%.

In the case of `COc1cccc(OCC(=O)NS(=O)(=O)c2ccc(Br)s2)c1`, the INHIBITION worked out at 17.5%.

`O=C1CCC(C(=O)N2CCOC(Cc3ccc(F)cc3)C2)=NN1` (stereo unspecified): the INHIBITION is given as -11.6%.

As to `Cc1csc([C@@H]2C[C@@H]3CCN(Cc4cc(C)on4)C[C@H]3O2)n1`, the INHIBITION was 26.7%.

Turning to `c1cncc(CN2CCCC3(COCCN(c4cnccn4)C3)C2)c1` (stereo unspecified), the INHIBITION came out at 12.7%.

`O=C(C1CCC1)N1CCC2(CCN(Cc3cccc(F)c3)CC2)CC1`: the INHIBITION is 45.7%.

`COc1cc(C)c(C2CC(=O)Nc3cc(NS(C)(=O)=O)ccc32)cc1C` (stereo unspecified): the INHIBITION worked out at -5.22%.

For `Cc1ccsc1-c1nnc(C2CCN(Cc3ccc(F)cc3)CC2)o1`, the INHIBITION is listed as 68.2%.

For the compound `CC(=O)c1cc(C(=O)N2CCC3(CC2)Nc2ccccc2NC3=O)cs1`, the INHIBITION was 20.3%.

For `Cn1ncc2c1CN(C(=O)Cc1ccccn1)CC2COCC1CC1` (stereo unspecified), the INHIBITION is recorded as 64.9%.

For the compound `Cn1cc(C[C@H]2[C@H](N3CCOCC3)CCN2C(=O)c2ccco2)cn1`, the INHIBITION is 17.1%.

The values above are taken from ChEMBL document CHEMBL4513216, “Probing the Open Global Health Chemical Diversity Library for Multistage-Active Starting Points for Next-Generation Antimalarials” (ACS Infect Dis, 2020).
